This passage reports INHIBITION results from ChEMBL document CHEMBL4513216, “Probing the Open Global Health Chemical Diversity Library for Multistage-Active Starting Points for Next-Generation Antimalarials” (ACS Infect Dis, 2020).

Structures are written as SMILES. Screen size: about 69,000 compounds; about 8,600 (12%) showed an effect of 50% or more. For the sample, strong results were picked, then their nearest neighbours and some compounds at random.

This assay concerns Plasmodium berghei. In words: Screen against P. berghei liver stage (PbLuc), transformed with Luciferase, at 10uM. It counts as functional, HepG2. Particulars: tested at 10 uM.
For `COc1cc(-c2cc(OC)c(OC)c(OC)c2)ncn1`, the INHIBITION was -7.79%.

For `Cc1cc(O)c(OCC(=O)Nc2nc3c(s2)CCCC3)cn1`, the INHIBITION was 40%.

Take `CCc1ncnc(N2CCOCC2C(N)=O)c1F` (centres undefined): the INHIBITION was -4.95%.

Regarding `COc1ccc(-c2cc(C(=O)NCCCn3ccnc3C)n(C)n2)cc1`, the INHIBITION was found to be 18.3%.

Take `CN(C)c1nc2c(c(N3CCC(O)CC3)n1)CN(CC1CCNC1)CC2` (centres undefined): the INHIBITION is 18.5%.

Consider `O=S(=O)(Cc1ccc(F)cc1)NCc1ccco1`, for which the INHIBITION came out at 52.1%.

In the case of `CS(=O)(=O)Cc1noc(CN2CCc3c(Cl)cccc3C2)n1`, the INHIBITION is 82.5%.

Regarding `CN1CCC(NC(=O)NCCNc2ccccn2)CC1`, the INHIBITION came out at 16.1%.

As for `Cn1ccc(C(=O)NCCOc2ccc3c(c2)CCC3)cc1=O`, the INHIBITION amounted to -15.5%.

As for `Cc1noc(C2CCC3(CCN(C(=O)c4cnccn4)CC3)O2)n1` (centres undefined), the INHIBITION was found to be -4.32%.

Take `Cc1cc(NC(=O)NCc2cccnc2OC(C)C)no1`: the INHIBITION is recorded as 31.2%.

For the molecule `Cc1csc(N2CCCN(C(=O)c3cccs3)CC2)n1`, the INHIBITION came out at 29.2%.

Take `COCCC1(C(=O)O)CCCN(C(=O)c2cc(C)oc2C)C1` (centres undefined): the INHIBITION worked out at 69.9%.

As to `Cc1[nH]c2c(C)ccc(C)c2c1CC(=O)NCC(O)c1cccnc1` (centres undefined), the INHIBITION was 76.5%.

Turning to `Cc1csc2cc(C(=O)NC3CCCC3)cnc12`, the INHIBITION is given as -76.5%.

In the case of `O=c1c2ccccc2nc2n1C(CSc1cccc(C(F)(F)F)c1)CN2` (centres undefined), the INHIBITION is 37.8%.

Regarding `COCCN1CCN(CC(=O)N(C)Cc2ccsc2)CC1C` (centres undefined), the INHIBITION stood at -39.2%.

As to `COCCNC(=O)CCn1ncc2c(Cl)cccc21`, the INHIBITION is given as 55.7%.

As to `CC(C)n1nc2c(cc1=O)CN(CCOc1ccccc1C#N)CC2`, the INHIBITION was 12.7%.

Take `Cc1nc(C)c(C)c(NCCSCc2[nH]cnc2C)n1`: the INHIBITION worked out at -8.47%.

For the molecule `c1cc(-c2cncnc2)cc(-c2ccn(CC3CCNC3)n2)c1` (centres undefined), the INHIBITION was 46.4%.

Regarding `CC(C)NC(=O)N1CCC[C@H]1C(=O)NCCCc1cnn(C)c1`, the INHIBITION is given as -34.6%.

In the case of `Cc1noc(CN2CCN(C(=O)N(C)C)CC2)n1`, the INHIBITION worked out at 23.5%.

Regarding `Cc1nc(CN2CCC3(CCN(c4cnn(C)c4)C3=O)C2)cs1` (centres undefined), the INHIBITION was found to be -17.2%.

For the molecule `COc1cccc(CN2CC(=O)N(c3ccccc3C)CC2C)c1OC` (centres undefined), the INHIBITION was 17.8%.

As for `CS(=O)(=O)CCCNC(=O)C1(c2cccc(Cl)c2)CC1`, the INHIBITION is given as 28.3%.

For `CN(C)c1ncc2c(n1)C1(CCN(CC3CC3)C1)COC2` (centres undefined), the INHIBITION came out at 46.8%.

As for `CCc1nnc2n1CCN(C(=O)c1ccc(C)c(S(N)(=O)=O)c1)C2`, the INHIBITION is 36.8%.

In the case of `Cc1nc(N)nc(C)c1Cc1nc(C2CC2)n[nH]1`, the INHIBITION was found to be 32.3%.

For `Cc1ccccc1C(=O)N1CCOC2(CNCCOC2)C1` (centres undefined), the INHIBITION amounted to 55.1%.

For the molecule `Cc1ccc(NCc2cccc3cn[nH]c23)cc1OC1CCOC1` (centres undefined), the INHIBITION worked out at -16.8%.

Regarding `CC(=O)N1CCC(NC(=O)NCc2ncc(-c3ccccc3)o2)CC1`, the INHIBITION is reported as 47.1%.

Regarding `O=C(CN1CCCC1Cn1cncn1)Nc1ccc(Cl)cn1` (centres undefined), the INHIBITION was 80%.

`CCCc1cc(C(=O)N(C)Cc2cccc3ncccc23)n(C)n1`: the INHIBITION is 46.8%.

For the molecule `O=C(CCn1ncc2c(Cl)cccc21)NCCCO`, the INHIBITION came to 49.9%.

As for `O=C(O)CN1CCC(c2ccccc2)CC1`, the INHIBITION was determined as 1.03%.

On to `CCc1nnc2n1CCN(Cc1ccc3c(c1)OCCO3)C2`, for which the INHIBITION is reported as 18.9%.

For `CCCn1cc(C(=O)NCCC(=O)NC2CCCCC2)c(C)n1`, the INHIBITION came out at -5.12%.

For `CCc1nnc(CN2CCc3cnc(C)nc3C2)o1`, the INHIBITION is recorded as -36.6%.

On to `Cc1cc(C2CCC2)nc(N2CCC3(CCCN(C)C3=O)C2)n1` (centres undefined), for which the INHIBITION is listed as -14.3%.

As for `c1cc(CN2CC[C@H]3C[C@H](c4nc(C5CC5)cs4)O[C@@H]3C2)ccn1`, the INHIBITION came to 67.5%.

Turning to `COc1cccc(S(=O)(=O)NC(=O)C2CC(c3ccccc3)=NO2)c1` (centres undefined), the INHIBITION came out at -24.7%.

Consider `CNC(=O)CN1CCCC12CCN(C(=O)c1ccoc1)CC2`, for which the INHIBITION was determined as 56.8%.

Consider `COc1ccccc1OCC(=O)NS(=O)(=O)c1ccc(C)s1`, for which the INHIBITION was 25.1%.

As to `O=C1CSC(c2ccc(O)cc2)c2c(n(C3CCOCC3)[nH]c2=O)N1` (centres undefined), the INHIBITION came out at 60.1%.

For the molecule `CCc1ccc(C(=O)NC[C@H]2CCCN2C(=O)c2ccc(CC)o2)o1`, the INHIBITION is -3.68%.

For `CN1CCCN(c2ccc(F)cc2CNC(=O)c2cccnc2)CC1`, the INHIBITION is -12.2%.

For the molecule `Cc1noc(CN2CCN(CCO)CC2)n1`, the INHIBITION is on record as -14.9%.

Consider `CN(C)CCO[C@@H]1CC[C@H]2[C@H]1OCCN2C(=O)c1ccccc1F`, for which the INHIBITION is reported as 35.2%.

With `O=C(NCc1nnc2n1CCC2)c1ccc(C2CCCO2)s1` (centres undefined), the INHIBITION is reported as -1.7%.

With `Cc1ccccc1-c1noc(CN2CCOC(Cn3cccn3)C2)n1` (centres undefined), the INHIBITION is 23.95%.

Turning to `CC(C)N1CCC(Nc2ccn(CCC#N)n2)C1=O` (centres undefined), the INHIBITION turned out to be 63.3%.

As for `CN(C)CC1(O)CCCN(C(=O)Cn2nc3ccccc3n2)CC1` (centres undefined), the INHIBITION turned out to be -21.8%.

As to `CN(C)CC1CN(Cc2ccc(-n3cccn3)cc2)CCO1` (centres undefined), the INHIBITION is 15.3%.
